Vaccinia Venus: inhibitors of vaccinia virus (Venus reporter); Vaccinia virus Venus reporter expression, fluorescence; Potency, µM (series often up to 36.5 µM), for the others: top-dose activity change, negative = inhibition, usual class: inhibitors; hit rate 0.46% among 330,000; AID 720580; calls by dose curve; tested in A549 cells; note: nearly all actives have a fitted effect of over 30% in size
Vaccinia mCherry: vaccinia inhibition (mCherry reporter). Vaccinia virus mCherry reporter infection, fluorescence. Potency, µM (top dose mostly 36.5 µM), for inactives: at the highest dose activity change, negative = inhibition, usual class: inhibitors. hit rate 0.63% among 310,000. AID 720579; calls by dose curve; tested in A549 cells; note: nearly all actives have a fitted effect of over 35% in size
MARV entry inh: blocks Marburg virus binding to or entry into cells; Marburg virus pseudotyped entry inhibition, cell reporter; Potency, µM (titrated, usually from 37.8 µM), for inactives: at the highest dose activity change, negative = inhibition, hits mostly inhibitors; hit rate 1.8% among 300,000; AID 540276; calls by dose curve; tested in HEK293 cells
Sm TGR block: inhibitors of Schistosoma mansoni thioredoxin glutathione reductase. hit rate 3% among 360,000. Q962Y6. purified TGR, DTNB reduction, TNB absorbance 405 nm. AID 485364. Potency, µM (series often up to 114 µM), for the others: at the top dose activity change, negative = inhibition, hits mostly inhibitors; active = well fitted inhibition curve with a large enough effect; inconclusive = small, poorly fitted or top-dose-only effect; inactive = no such curve, though single readings can be large or run the other way; note: nearly all actives have a fitted effect of over 60% in size
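TGR 20 nM + NADPH 100 uM (dispensed conc.), cpd preinc 15 min RT; start with NADPH (500 uM addition) then DTNB (15 mM addition). Kinetic TNB absorbance, 405 nm filter. Four-parameter Hill fit across titration.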
FMDV inh: foot and mouth disease virus antiviral activity | FMDV antiviral cell-based qHTS | Potency, µM (doses to about 57.9 µM), for inactives: top-dose activity change, negative = inhibition, most hits filed as inhibitors | hit rate 1.2% among 410,000; calls by dose curve; tested in HEK293T cells; note: read-out not given here; nearly all actives have a fitted effect of over 45% in size
LASV entry inh: blocks Lassa virus binding to or entry into cells; Lassa virus pseudotype entry inhibition, cell reporter; Potency, µM (highest dose often 37.9 µM), for the others: at the top dose activity change, negative = inhibition, actives largely listed as inhibitors; AID 540256; hit rate 1.2% among 300,000; calls by dose curve; tested in HEK293 cells; note: nearly all actives have a fitted effect of over 50% in size
Starred values were filed as active, the others as inactive; i = inactive; ? = inconclusive; · = no result shown; [ ] = another dose, or the depositor's remark. A selection: hits, their analogues and other compounds. The true share with any hit is near 5.4%. % is set by controls: 0 for no effect and ±100 for the full control effect; potency is the fitted concentration of half-maximal effect.

SMILES	Vaccinia Venus	Vaccinia mCherry	MARV entry inh	Sm TGR block	FMDV inh	LASV entry inh
CC(=O)Nc1ccc(NC(=O)COC(=O)c2ccc([N+](=O)[O-])o2)cc1	1%	i	6%[46.1 µM]	·	-9%	-18%
Cc1ccc(C(CC(=O)NCC2(c3ccccc3)CCCC2)c2ccccc2)c(O)c1 (stereo not drawn)	-24%	-15%	?	0%	7.9µM*	?
COc1ccccc1CCNC(=O)C1CCC(=O)N(Cc2ccccc2OC)C1 (stereo not drawn)	-6%	-15%	17%	0%	-8%	21%
CC(=O)OCC(=O)C1CCC2C3CCC4=CC(=O)C=CC4(C)C3CCC12C (stereo not drawn)	-21%	0%	4%	·	-19%	1%
CCN(CC)CCN(C)C(c1cc2ccccc2o1)c1nnnn1C(C)(C)C (stereo not drawn)	6%	-8%	·	·	-2%	·
O=C(c1cccc(F)c1)N1CCC2(CCCN(C(c3ccccc3)c3ccccc3)C2)CC1	·	·	·	·	-26%	·
COc1ccc(Cl)cc1NC(=S)NN1CCOCC1	-15%	-21%	-1%[46.1 µM]	35µM*	7%	4%[46.1 µM]
CC(=O)Nc1sc2c(c1C#N)CCN(Cc1ccccc1)C2	0%	-14%	·	-7%	0%	·
Clc1ccc2c(c1)C(C1=NCCN1)c1ccccc1CS2 (stereo not drawn)	-29%	-18%	1.3µM*	4%	-2%	?
CCOC(=O)/C(=C/c1ccc(OC(=O)c2ccncc2)cc1)C(C)=O	-7%	-8%	-5%[46.1 µM]	?	?	-2%
CN1CCN(CC(=O)N2CCn3c4c(c5cc(C6CCCCC6)ccc53)CCCC42)CC1 (stereo not drawn)	?	11µM*	?	-1%	?	?
CC[n+]1c(/C=C/N(C)c2ccccc2)sc2ccc(Cl)cc21	-9%	-8%	2.9µM*	-24%	·	?
CCC(C)COC(=O)C(C#N)c1nc2ccccc2nc1N1CCCCC1 (stereo not drawn)	·	·	-21%	13%	-16%	-2%
CCN(c1cccc(C)c1)S(=O)(=O)c1nnc(NC(=O)c2ccccc2Cl)s1	-22%	-23%	·	79µM*	-15%	-7%[46.1 µM]
Cc1cc(C)cc(-n2ccn(CC(=O)c3ccc(F)cc3)c(=O)c2=O)c1	-10%	-11%	·	3%	-3%	-1%[46.1 µM]
CCOC(=O)C1=C(C)NC(=S)NC1c1ccc(-c2ccc(Cl)cc2)o1 (stereo not drawn)	-19%	i	13µM*	22µM*	?	-5%
COc1ccc(Nc2oc(/C=C/c3cccc(OC)c3)nc2C#N)cc1	-5%	-5%	?	-10%	21%	?
CCc1[nH]nc(C(=O)NC2CCCc3c2cnn3-c2cc(C)cc(C)c2)c1C (stereo not drawn)	7%	?	3.5µM*	2%	27%	?
COc1cc(-c2nnc(NC(=O)CCS(=O)(=O)c3ccccc3)o2)cc(OC)c1OC	5.6µM*	3.5µM*	-27%	28µM*	-8%	-12%
COc1cc(NC(=O)CSc2cc(=O)n(C)c3ccccc23)cc(OC)c1OC	2%	7%	?	-2%	-25%	12%[46.1 µM]
O=C(O)CCc1ccc(-c2ccc(F)cc2)n1CCC(=O)O	-11%	i	14%	14µM*	·	-16%
CCOc1ccc(NC(=S)Nc2cccc3cnccc23)cc1	1%	i	-1%	-24%	-12%	-6%
CCCCn1c(=O)[nH]c(=O)c2c1nc(-c1ccc3ccccc3c1)n2CC	-23%	i	-4%[46.1 µM]	5%	-21%	?
Cc1ccc(S(=O)(=O)NCc2cc(=O)n(C)c(=O)n2C)cc1C	·	·	·	5%	4%	·
O=C(COc1ccccc1-c1ccccc1)N/N=C/c1cccnc1	·	·	·	11%	-3%	·
COc1ccc(OC)c(CNC(=O)C2CCN(S(=O)(=O)c3cn(C)cn3)CC2)c1	-15%	i	·	36%	-15%	6%[46.1 µM]
C=C1CCN(C(Cc2ccccc2)C(=O)OC)S(=O)(=O)c2ccc(F)cc21 (stereo not drawn)	-12%	-2%	·	22µM*	3%	·
COc1cccc(CNC(=O)CSc2nc3ccccc3nc2Cc2ccccc2)c1	?	-25%	·	7%	-7%	-18%[46.1 µM]

Assay outcomes deposited in PubChem BioAssay by National Center for Advancing Translational Sciences (NCATS).
